Measured values from PubChem BioAssay (NCI).
This is part of a sample that, as a whole, favours compounds with a hit. Of some 79,000 tested, about 15% had one in any assay. Calls of active or inactive are those of the source. Rule as the data show it: active = growth inhibition above about 70%; inactive = the rest.

Assays:
[1] = NCI Yeast Anticancer Drug Screen. Data for the mec2-1 strain (AID 157); settings: S. cerevisiae mec2-1 strain, hits give high values
Summary of the method: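 Test agents were screened against the mec2-1 yeast strain, with defined DNA repair or cell cycle alteration. Growth was scored as inhibition against vehicle-only controls.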

[2] = NCI Yeast Anticancer Drug Screen. Data for the rad14 strain (AID 159);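 also: 0% = growth of vehicle-treated control cultures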; settings: S. cerevisiae rad14 strain growth inhibition, hits give high values
Summary of the method: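 DNA repair-defective yeast, compound-exposed; % growth inhibition derived by comparison with vehicle-treated controls.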

[3] = NCI Yeast Anticancer Drug Screen. Data for the sgs1 mgt1 strain (AID 161);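 also: 0% = growth of cultures given vehicle only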; settings: S. cerevisiae sgs1 mgt1 strain, hits give high values
Summary of the method: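 Genetically altered yeast, compound exposure, growth inhibition relative to vehicle.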

[4] = NCI Yeast Anticancer Drug Screen. Data for the CLN2oe strain (AID 163);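 also: 0% = growth of vehicle-only control cultures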; settings: S. cerevisiae CLN2oe strain, hits give high values
Summary of the method: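 Here, growth inhibition in a cell-cycle-altered yeast strain after compound exposure was quantified against vehicle control growth.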

[5] = NCI Yeast Anticancer Drug Screen. Data for the cln2 rad14 strain (AID 165);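 also: 0% = growth equal to vehicle treated cultures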; settings: S. cerevisiae cln2 rad14 strain, hits give high values
Summary of the method: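 Growth of compound-exposed yeast (cln2 rad14 genotype) measured and expressed as inhibition relative to vehicle.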

[6] = NCI Yeast Anticancer Drug Screen. Data for the bub3 strain (AID 167); settings: S. cerevisiae bub3 mutant strain, hits give high values
Summary of the method: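 In this screen, a yeast mutant lacking normal mitotic checkpoint function is challenged with compound. Relative growth versus vehicle gives the inhibition value.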

[7] = NCI Yeast Anticancer Drug Screen. Data for the wt2 strain (AID 169);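 also: 0% = growth of vehicle-treated yeast cultures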; settings: S. cerevisiae wt2 strain growth inhibition, hits give high values
Summary of the method: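 Genetically defined yeast strains from a DNA-repair/cell-cycle panel were used. Compound-exposed yeast growth was measured, and the inhibition was calculated relative to vehicle treatment.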

[8] = NCI Yeast Anticancer Drug Screen. Data for the mlh1 strain (AID 171);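 also: 0% = growth of vehicle-treated control cultures of the same strain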; settings: S. cerevisiae mlh1 strain growth inhibition, hits give high values
Summary of the method: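 Here the genetically defined yeast mutant is grown with each compound, and the extent to which its growth falls below that of vehicle-exposed cells is reported.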

[9] = NCI Yeast Anticancer Drug Screen. Data for the sgs1 strain (AID 173);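 also: 0% = growth of vehicle-only control cultures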; settings: S. cerevisiae sgs1 mutant, hits give high values
Summary of the method: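 Relative growth inhibition, referenced to vehicle, was determined in a yeast strain with a defined alteration affecting DNA damage repair or cell cycle control after compound exposure.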

[10] = NCI Yeast Anticancer Drug Screen. Data for the rad18 strain (AID 177); settings: S. cerevisiae rad18 mutant growth inhibition, hits give high values
Summary of the method: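 Screen uses a yeast strain with a defined lesion in DNA damage repair; compound effect is read as loss of growth compared to untreated vehicle cultures.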

[11] = NCI Yeast Anticancer Drug Screen. Data for the rad52 strain (AID 147);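 also: 0% = growth of vehicle-treated control cultures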; settings: S. cerevisiae rad52 mutant growth inhibition, hits give high values
Summary of the method: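 Measured: yeast growth inhibition. System: strain with a defined DNA damage repair alteration. Reference: vehicle-treated control cultures.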

[12] = NCI Yeast Anticancer Drug Screen. Data for the wt1 strain (AID 149);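 also: 0% = growth of vehicle-treated wt1 cultures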; settings: S. cerevisiae wt1 strain (SPY 50644) growth inhibition, hits give high values
Summary of the method: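 wt1 strain grown with compound or vehicle; inhibition taken from the growth difference.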

[13] = NCI Yeast Anticancer Drug Screen. Data for the mgt1 strain (AID 153); settings: S. cerevisiae mgt1 mutant growth inhibition, hits give high values
Summary of the method: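 After exposure of the mgt1 yeast mutant to compound, growth was measured and reported as inhibition compared with vehicle controls.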

[14] = NCI Yeast Anticancer Drug Screen. Data for the rad50 strain (AID 155);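 also: 0% = growth of vehicle-only cultures of the same strain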; settings: S. cerevisiae rad50 strain growth inhibition, hits give high values
Summary of the method: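 DNA repair mutant yeast, compound exposure, growth read-out; inhibition is taken relative to vehicle.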

[15] = NCI Yeast Anticancer Drug Screen. Data for the mlh1 rad18 strain (AID 175); settings: S. cerevisiae mlh1 rad18 strain growth inhibition, hits give high values
Summary of the method: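 In this whole-cell yeast screen, a strain with altered DNA damage repair is challenged with compound, and its growth is measured against matched vehicle-treated controls.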

[16] = NCI Yeast Anticancer Drug Screen. Data for the rad50EPP+ strain (AID 151);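 also: 0% = growth of vehicle-treated control cultures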; settings: S. cerevisiae rad50 mutant strain, hits give high values
Summary of the method: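 One strain with a rad50 alteration (rad50EPP+) was compound-treated, its growth then compared to that of vehicle controls.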

[17] = at 5.0 µM (retest, dose inferred, filed as 0.5)
[18] = at 50.0 µM (retest, dose inferred, filed as 5.0)

Measured: growth inhibition

CCCN=Cc1cc(Cc2ccc(O)c(C=NCCC)c2)ccc1O
inactive: [2]; at 1.2 µM 57% | [3]; [17] -15% | [3]; [18] -85% | [5]; [17] -41% | [5]; [18] -84% | [6]; at 1.2 µM 64% | [6]; [17] -49% | [6]; [18] -86% | [7]; at 1.2 µM 29% | [8]; at 1.2 µM 60% | [9]; at 1.2 µM 58% | [10]; at 1.2 µM 45%
active: [1]; at 100.0 µM 98% | [2]; at 3.7 µM 97% | [2]; at 11.0 µM 98% | [2]; at 33.0 µM 99% | [2]; at 100.0 µM 98% | [3]; at 50.0 µM 92.2% | [4]; at 1.2 µM 78% | [4]; at 3.7 µM 97% | [4]; at 11.0 µM 98% | [4]; at 33.0 µM 99% | [4]; at 100.0 µM 98% | [5]; at 50.0 µM 91.4% | [6]; at 3.7 µM 95% | [6]; at 11.0 µM 98% | [6]; at 33.0 µM 98% | [6]; at 50.0 µM 90.8% | [6]; at 100.0 µM 97% | [7]; at 3.7 µM 98% | [7]; at 11.0 µM 99% | [7]; at 33.0 µM 99% | [7]; at 100.0 µM 98% | [8]; at 3.7 µM 96% | [8]; at 11.0 µM 98% | [8]; at 33.0 µM 98% | [8]; at 100.0 µM 96% | [9]; at 3.7 µM 89% | [9]; at 11.0 µM 98% | [9]; at 33.0 µM 98% | [9]; at 100.0 µM 97% | [10]; at 3.7 µM 95% | [10]; at 11.0 µM 98% | [10]; at 33.0 µM 99% | [10]; at 100.0 µM 99%

Cc1ccnc2c(O)cccc12
inactive: [11]; at 1.2 µM 3% | [12]; at 1.2 µM -5% | [12]; at 3.7 µM 19% | [13]; at 1.2 µM -8% | [14]; at 1.2 µM 6% | [14]; [17] 24% | [1]; at 1.2 µM 31% | [1]; [17] -1% | [2]; at 1.2 µM 0% | [2]; at 3.7 µM 24% | [4]; at 1.2 µM 24% | [5]; [17] 22% | [6]; at 1.2 µM -6% | [6]; at 3.7 µM 47% | [6]; [17] 41% | [7]; at 1.2 µM -8% | [7]; at 3.7 µM 25% | [8]; at 1.2 µM 14% | [9]; at 1.2 µM -13% | [9]; at 3.7 µM 59% | [10]; at 1.2 µM -3% | [10]; at 3.7 µM 60%
active: [11]; at 3.7 µM 96% | [11]; at 11.0 µM 96% | [11]; at 33.0 µM 99% | [11]; at 100.0 µM 99% | [12]; at 11.0 µM 76% | [12]; at 33.0 µM 93% | [12]; at 100.0 µM 98% | [13]; at 3.7 µM 73% | [13]; at 11.0 µM 91% | [13]; at 33.0 µM 99% | [13]; at 100.0 µM 99% | [14]; at 3.7 µM 97% | [14]; at 11.0 µM 98% | [14]; at 33.0 µM 99% | [14]; [18] 99% | [14]; at 50.0 µM 98.2% | [14]; at 100.0 µM 99% | [1]; at 3.7 µM 98% | [1]; at 11.0 µM 100% | [1]; at 33.0 µM 100% | [1]; [18] 98% | [1]; at 50.0 µM 97.3% | [1]; at 100.0 µM 100% | [2]; at 11.0 µM 83% | [2]; at 33.0 µM 98% | [2]; at 100.0 µM 99% | [3]; [17] 73% | [3]; [18] 99% | [3]; at 50.0 µM 97.8% | [4]; at 3.7 µM 98% | [4]; at 11.0 µM 99% | [4]; at 33.0 µM 100% | [4]; at 100.0 µM 99% | [5]; [18] 96% | [5]; at 50.0 µM 97.5% | [6]; at 11.0 µM 98% | [6]; at 33.0 µM 99% | [6]; [18] 99% | [6]; at 50.0 µM 97.9% | [6]; at 100.0 µM 99% | [7]; at 11.0 µM 80% | [7]; at 33.0 µM 84% | [7]; at 100.0 µM 97% | [8]; at 3.7 µM 99% | [8]; at 11.0 µM 99% | [8]; at 33.0 µM 100% | [8]; at 100.0 µM 99% | [9]; at 11.0 µM 98% | [9]; at 33.0 µM 99% | [9]; at 100.0 µM 99% | [15]; [17] 87% | [15]; [18] 99% | [15]; at 50.0 µM 98.7% | [10]; at 11.0 µM 97% | [10]; at 33.0 µM 99% | [10]; at 100.0 µM 99%

Nc1ccc(/C=C/c2ccc3cccnc3c2)cc1
active: [6]; at 11.0 µM 85% | [6]; at 33.0 µM 94% | [6]; [18] 92% | [6]; at 50.0 µM 93.3% | [6]; at 100.0 µM 94% | [10]; at 100.0 µM 77%
inactive: [11]; at 1.2 µM -3% | [11]; at 3.7 µM -3% | [11]; at 11.0 µM -1% | [11]; at 33.0 µM 11% | [11]; at 100.0 µM 29% | [16]; at 1.2 µM -2% | [16]; at 3.7 µM 1% | [16]; at 11.0 µM 8% | [16]; at 33.0 µM 34% | [16]; at 100.0 µM 41% | [13]; at 1.2 µM 0% | [13]; at 3.7 µM 1% | [13]; at 11.0 µM -3% | [13]; at 33.0 µM -3% | [13]; at 100.0 µM 22% | [14]; at 1.2 µM 5% | [14]; at 3.7 µM 29% | [14]; [17] 5% | [14]; at 11.0 µM 23% | [14]; at 33.0 µM 14% | [14]; [18] 28% | [14]; at 50.0 µM 10.8% | [14]; at 100.0 µM 29% | [1]; at 1.2 µM -2% | [1]; at 3.7 µM -2% | [1]; [17] -1% | [1]; at 11.0 µM -3% | [1]; at 33.0 µM 1% | [1]; [18] 17% | [1]; at 50.0 µM 1.95% | [1]; at 100.0 µM 6% | [2]; at 1.2 µM 1% | [2]; at 3.7 µM 4% | [2]; at 11.0 µM 5% | [2]; at 33.0 µM 13% | [2]; at 100.0 µM 28% | [3]; [17] 3% | [3]; [18] 50% | [3]; at 50.0 µM 46.2% | [4]; at 1.2 µM 2% | [4]; at 3.7 µM 2% | [4]; at 11.0 µM 1% | [4]; at 33.0 µM -4% | [4]; at 100.0 µM 0% | [5]; [17] -5% | [5]; [18] 3% | [5]; at 50.0 µM -6.75% | [6]; at 1.2 µM 5% | [6]; at 3.7 µM 23% | [6]; [17] 24% | [8]; at 1.2 µM -1% | [8]; at 3.7 µM -1% | [8]; at 11.0 µM -1% | [8]; at 33.0 µM -2% | [8]; at 100.0 µM 21% | [9]; at 1.2 µM -1% | [9]; at 3.7 µM 1% | [9]; at 11.0 µM 3% | [9]; at 33.0 µM 20% | [9]; at 100.0 µM 46% | [15]; [17] 3% | [15]; [18] 20% | [15]; at 50.0 µM 32.8% | [10]; at 1.2 µM 1% | [10]; at 3.7 µM 1% | [10]; at 11.0 µM 11% | [10]; at 33.0 µM 59%
